Assay outcomes (PubChem BioAssay)
14-3-3g Raf: alters human 14-3-3 gamma binding to Raf peptide; actives 0.19% (n = 160,000); AID 422; inhibition, % at 40 µM; FP, 14-3-3gamma / TMR-pS259-Raf peptide binding; in the data active means inhibition above about 30%
Target sequence (P61981 whole entry, looked up): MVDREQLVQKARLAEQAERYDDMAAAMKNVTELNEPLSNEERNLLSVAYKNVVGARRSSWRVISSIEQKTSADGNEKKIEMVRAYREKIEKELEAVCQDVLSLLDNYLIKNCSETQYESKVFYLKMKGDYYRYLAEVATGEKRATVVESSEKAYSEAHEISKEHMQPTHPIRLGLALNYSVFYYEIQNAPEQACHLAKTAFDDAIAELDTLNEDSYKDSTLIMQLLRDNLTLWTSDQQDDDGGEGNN
A number is an active result; – = inactive. This excerpt belongs to a sample that is enriched for hits.

SMILES | 14-3-3g Raf
CCOC(=O)C1=C(N)Oc2cc(O)ccc2C1c1cccnc1 (stereo not drawn) | –
Cc1oc2cc3oc(=O)c(Cc4ccccc4)c(C)c3cc2c1C | –
C=CCn1c(SCC(N)=O)nnc1-c1ccc2[nH]c(C)c(C)c2c1 | –
O=C(NCCN1CCN(C(=O)c2ccc([N+](=O)[O-])cc2)CC1)C(=O)Nc1ccccc1 | –
CCc1cccc(N=Cc2c(O)c(C(=O)Nc3ccccc3)cc3ccccc23)c1 | –
O=C(O)c1c(Cl)nc(Cl)c([N+](=O)[O-])c1Cl | –
CCOc1cc(C2C(C(=O)OCC3CCCO3)=C(C)NC3=C2C(=O)CC(c2cccs2)C3)cc([N+](=O)[O-])c1O (stereo not drawn) | –
CCN1CCN(C(=S)c2ccc(OC)c(OC)c2)CC1 | –
C=CCSc1nnc2c(n1)OC(c1ccc(N(C)C)cc1)Nc1ccccc1-2 (stereo not drawn) | 38.0
CC(C)(C)c1ccc(NC(=O)c2scc3c2CCCC3)cc1 | –
C=CCc1cccc2cc(C(=O)Nc3ccc(C)c(C)c3)c(=O)oc12 | –
CCC(C)OC(=O)C1=C(C)NC2=C(C(=O)CC(c3ccccc3)C2)C1c1cc(OC)c(OC)cc1Br (stereo not drawn) | 38.8
CCn1cc(C(=O)NCc2ccco2)c(=O)c2cc(S(=O)(=O)N3CCCCCC3)ccc21 | –
CCc1ccc(NC(=O)c2cc(S(=O)(=O)NCc3ccc(C)cc3)ccc2F)cc1 | –
CCOC(=O)C(=O)C(C#N)c1ccccc1 (stereo not drawn) | –
CCC(=O)N1CCc2cc(S(=O)(=O)NCCN3CCCCC3C)ccc21 (stereo not drawn) | –
CC(C)Oc1ccc(CNC(=O)CCCl)cc1 | –
CCCSc1nnc2c(n1)OC(c1cc(OC)c(O)c(OC)c1)Nc1ccccc1-2 (stereo not drawn) | –
C=CCSc1nnc2c(n1)OC(c1ccc(C(=O)OC)cc1)Nc1ccccc1-2 (stereo not drawn) | –
O=C(c1cccs1)C(O)c1c[nH]c2ccccc12 (stereo not drawn) | –
CCOC(=O)c1ccc2nc(NS(=O)(=O)c3ccc(C)cc3)sc2c1 | –
COC(=O)c1sc2nc(-c3ccncc3)cc(C(F)(F)F)c2c1N | –
COc1ccc(CC(=O)Nc2ccc(-c3nnc(-c4ccco4)o3)cc2)cc1 | –
Cc1cccc(-c2nc3ccccc3c(=O)[nH]2)c1 | –
Cc1ccc(-c2nc3ncccn3c2Nc2ccccc2)o1 | –
SMILES | 14-3-3g Raf
CCC1CCCCN1S(=O)(=O)c1ccc2ccccc2c1 (stereo not drawn) | –
CCCSc1nnc2c(n1)OC(c1ccc(Cl)cc1)Nc1ccccc1-2 (stereo not drawn) | –
CC1CCC2C(=O)N(c3ccc(N(C)C4CCCCC4)c([N+](=O)[O-])c3)C(=O)C2C1 (stereo not drawn) | –
Clc1ccc(C2=CC(c3cccs3)n3ncnc3N2)cc1 (stereo not drawn) | –
Cc1cccc(N(CC(=O)NCc2ccccn2)S(=O)(=O)c2ccccc2)c1C | –
CCOC(=O)C1=C(C(C)=O)C(c2cccnc2)C(C#N)=C(N)O1 (stereo not drawn) | 32
COC(=O)C1=C(C(=O)OC)C(c2cccc([N+](=O)[O-])c2)c2sc(=O)[nH]c2S1 (stereo not drawn) | 33.5
Nc1c(C(=O)NCCc2ccccc2)sc2nc(-c3ccccc3)cc(C(F)(F)F)c12 | –
CCCCSc1nnc2c(n1)OC(c1cc(OC)c(OC)c(OC)c1)Nc1ccccc1-2 (stereo not drawn) | 42.3
Cc1ccccc1NC(=O)c1ccccc1C | –
Cc1ccccc1Nc1cc(C(=O)NCc2ccccc2)c2ccccc2n1 | –
Cn1c(CNc2ccc(Cl)cc2)nc2ccccc21 | –
CC(C)N=c1cc2n(-c3ccc(Cl)cc3)c3ccccc3nc-2cc1Nc1ccc(Cl)cc1 | 97.4
NC(=O)C1=CC2([N+](=O)[O-])CN(CC(=O)O)CC([N+](=O)[O-])(C1)C2 (stereo not drawn) | –
CCOC(=O)C1=C(CSc2nc(-c3ccncc3)ccc2C#N)OC(N)=C(C#N)C1c1cccnc1 (stereo not drawn) | –
CCN(CC)CCn1c(=S)sc2c(=O)n(-c3ccccc3)c(=S)[nH]c21 | –
Cc1nc2c(ccc3nc(NC(=O)c4ccc(Oc5ccccc5)cc4)sc32)s1 | –
CC1CCN(C(=O)c2c[nH]c3ccc(S(=O)(=O)N4CCCCC4c4cccnc4)cc3c2=O)CC1 (stereo not drawn) | –
CCCCCn1c(N)c(C#N)c2nc3ccccc3nc21 | –
CC12COc3ccccc3C1c1sc(=O)[nH]c1SC2 (stereo not drawn) | 108
Cc1ccccc1Nc1c(-c2ccc([N+](=O)[O-])cc2)nc2cnccn12 | –
O=C(O)c1ccc2c(c1NCCO)C(=O)c1ccccc1C2=O | 30.5
CSc1nnc2c(n1)OC(c1ccncc1)Nc1ccccc1-2 (stereo not drawn) | –
CC1=NN(C(=O)c2ccc(Cl)cc2)C(C)(C)C1 | 49.1
Cc1ccc(C)c(CN2C(=O)CSc3ccc(C(=O)NCc4ccccc4Cl)cc32)c1 | –
C#CCn1c2ccccc2c2ccccc21 | 57.8
COc1ccc(CCNC(=O)C(C(C)C)N2C(=O)c3ccccc3C2=O)cc1 (stereo not drawn) | –
